# Source: PubChem BioAssay (National Center for Advancing Translational Sciences (NCATS))
# Compounds with a hit are over-represented: about 7.9% of the library has one in this group of screens.
# HT1080NT lethal: kills 2HG-producing HT-1080-NT fibrosarcoma cells; HT-1080-NT fibrosarcoma viability, CellTiter-Glo ATP luminescence, 48 h; AID 686970; Potency, µM (top dose mostly 46.1 µM), usual class: cytotoxic; 1.6% of 360,000 active;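 further: NT is the 2HG producing partner of a matched IDH1 knockdown line; nearly all actives have a fitted effect of over 55% in size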
#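 A 48-hour cytotoxicity screen used HT-1080-NT cells plated 2 hours before compound delivery. ATP-based CellTiter-Glo luminescence measured viability, normalized to DMSO and no-cell controls.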
# MCF10A rerep: induces DNA re-replication in MCF 10a normal breast cells | MCF 10A DNA re-replication, Hoechst nuclear intensity, 48 h | Potency, µM (series often up to 46.1 µM), most hits filed as activators | 2.9% of 350,000 active | AID 624296; further: nearly all actives have a fitted effect of over 50% in size
# HT1080 IDH1KD tx: HT-1080 IDH1 knockdown cell toxicity (counter line); HT-1080 IDH1 knockdown viability, ATP luminescence, 48 h; Potency, µM (titrated, usually from 46.1 µM), hits mostly cytotoxic; 2% of 360,000 active; AID 686971
#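 IDH1KD HT-1080 cells, 750/well, RPMI + 5% FBS; compound pinned after 2 h settling; 48 h, 37 °C; CellTiter-Glo luminescence; % activity normalised to DMSO and no-cell wells; curves fitted, classed by r2 and efficacy.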
# KB-3-1 tox: KB-3-1 parental cell cytotoxicity | KB-3-1 viability, CellTiter-Glo ATP luminescence, 72 h | Potency, µM (titrated, usually from 46.1 µM), hits mostly cytotoxic | 1.4% of 400,000 active; further: nearly all actives have a fitted effect of over 60% in size
#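 Here the drug-naive KB-3-1 line serves as comparator for MDR sub-line selectivity; cells received compound titrations, 72 h at 37 °C, then CellTiter-Glo readout.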
# SW480 rereplic: DNA re-replication induction in SW480 cells | SW480 DNA re-replication, Hoechst DNA content imaging, 48 h | 1.8% of 340,000 active | Potency, µM (doses to about 46.1 µM), usual class: activators; further: nearly all actives have a fitted effect of over 55% in size
#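 Cells (250 per well) received 23 nL compound or DMSO by pin tool and were kept 48 hr at 37 C, 5% CO2. Nuclei were then stained with Hoechst for 40 min and scanned for DNA content.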
# KB-V1 MDR tox: kills drug-selected multidrug resistant KB-V1 cells. KB-V1 MDR cells viability, CellTiter-Glo, 72 h. Potency, µM (top dose mostly 46.1 µM), most hits filed as cytotoxic. 3.4% of 400,000 active; further: nearly all actives have a fitted effect of over 60% in size
#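 qHTS viability screen in drug-selected KB-V1 MDR cells: 72 h compound treatment at 37 degrees C, ATP luminescence end point.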
# Numbers stand for hits; n = inactive; u = inconclusive; x = not tested or not shown; ! = not active in a repeat. The call rests on the fitted dose curve; in most records, active means well fitted curve in the direction sought with a large enough effect; inconclusive means small, poorly fitted or top-dose-only effect, or another doubt; inactive means no such curve, though single readings can be large; an effect the other way counts as inactive or inconclusive.
SMILES,HT1080NT lethal,MCF10A rerep,HT1080 IDH1KD tx,KB-3-1 tox,SW480 rereplic,KB-V1 MDR tox
Fc1cc(Br)ccc1NC(=S)Nc1ccccc1,n,u,n,u,n,15µM
Cc1ccc(CNC(=O)Cn2c(=O)cc(C(F)(F)F)c3c(C)nn(C)c32)cc1,x,x,x,n,x,n
Cc1cn([C@H]2C[C@H](O)[C@@H](CNCc3cc(Br)ccc3OCc3ccccc3)O2)c(=O)[nH]c1=O,n,x,n,n,x,n
O=C(CSc1n[nH]c(=O)n1C1CC1)Nc1ccccc1,n,n,n,n,n,n
Cc1cc(OC2CCCCC2)nc(-c2ccccc2O)n1,n,21µM,n,n,n,n
COc1ccc(O)c(C(=O)c2coc(=N)c(C(=O)Nc3ccc(SC(F)F)cc3)c2)c1,n,n,n,n,n,23.1µM
CCOC(=O)c1cc2c(ccc3nc(C)c(C)c32)[nH]c1C,n,14.6µM,n,n,8.2µM,n
O=C(CSc1nc2ccccc2[nH]1)N1c2ccccc2Sc2ccccc21,n,n,n,n,n,11.6µM
O=C(CSc1nc2c(sc3ccccc32)c(=O)n1CCc1ccccc1)NCc1ccco1,n,n,n,n,n,2.1µM
COc1ccc(-c2cc(C(F)(F)F)n3nc(C(=O)Nc4c(C)n(C)n(-c5ccccc5)c4=O)cc3n2)cc1,n,18µM,n,u,n,n
O=C(OCn1ncc(Br)c(Br)c1=O)c1ccc(F)cc1,21µM,4.6µM,12µM,3.3µM,4.1µM,5.2µM
O=C(Nc1cccc([N+](=O)[O-])c1)c1cc2ccccc2cc1O,3.66µM,u,3.66µM,13µM,u,u
COc1ccc(-c2cn(-c3ccc(Br)cc3)c3[n+]2CCS3)cc1,n,n,n,8.2µM,n,n
Cc1cccc2cc(C#N)c(SCC(=O)N3CC(=O)Nc4ccccc43)nc12,u,0.651µM,u,0.82µM,7.31µM,u
Cc1cc(CN(C)C(=O)CC2C(=O)NCCN2Cc2ccc(-c3ccccc3)cc2)on1 (centres undefined),n,n,n,n,n,n
Cc1ccccc1N/N=C/c1c(C)nc2ccccn12,n,16.4µM,n,n,n,n
N#CCCn1cc(C=C(C#N)C#N)c(-c2ccc(Cl)cc2)n1,n,3.66µM,n,n,u,n
CCOC(=O)C(C)Oc1cccc2c(=O)n(CC(=O)NCc3ccco3)ccc12 (centres undefined),u,u,1.6µM,0.73µM,1.3µM,n
O=C(N/N=C/c1cccc(O)c1)c1ccc(COc2ccccc2Br)cc1,n,23µM,n,n,n,n
Clc1cccc(OCCN2CCOCC2)c1,n,n,n,n,n,n
O=C(NCCc1c[nH]c2ccccc12)Nc1ccccc1C(F)(F)F,x,x,x,n,x,u
O=[N+]([O-])c1ccc(NN=Cc2cccc3ccccc23)nc1,n,u,n,u,3.26µM,n
CC(C)N(C(=O)COc1ccc(Br)cc1Cl)C(C)C,n,n,n,n,n,15µM
CCOc1ccc(CNC(=O)CCS(=O)(=O)c2cc3c4c(c2)CCN4C(=O)CC3)cc1OC,x,x,x,n,x,n
O=[N+]([O-])c1cccc2nc3ccccc3c(NCCCn3ccnc3[N+](=O)[O-])c12,u,u,0.082µM,n,u,0.73µM
SMILES,HT1080NT lethal,MCF10A rerep,HT1080 IDH1KD tx,KB-3-1 tox,SW480 rereplic,KB-V1 MDR tox
Cc1cc(C)c(S(=O)(=O)Nc2ccc3oc4c(c3c2)C(=O)CC(C)(C)C4)cc1C,x,x,x,n,x,n
COC(=O)c1ccc(N2CCC(C)CC2)c(N)c1,n,21µM,n,n,u,u
CN(C)S(=O)(=O)c1cccc(-c2nn(-c3ccccc3)cc2/C=C(\C#N)c2nc3ccccc3[nH]2)c1,n,3.3µM,n,n,u,n
CC1CCCCN1S(=O)(=O)c1ccc(C(=O)Nc2nnc(-c3ccccc3Cl)o2)cc1 (centres undefined),u,u,8.2µM,u,n,16µM
Cc1noc(C)c1C(=O)Nc1sc(C)c(-c2ccccc2)c1C#N,n,n,n,13µM,n,4.1µM
O=C(NC(c1ccccc1)c1ccccc1)C1CCCC1,n,n,n,n,u,16.4µM
COc1ccc(NC(=S)NC(=O)c2cncc(Br)c2)c(OC)c1,n,n,n,n,n,n
CN(C)S(=O)(=O)N(CC(=O)Nc1ccc(C(F)(F)F)cc1)c1ccccc1,x,x,x,n,x,n
CCc1ccccc1NC(=O)Cn1nnc(C(=O)NCc2ccco2)c1N,x,x,x,8.2µM,x,u
COc1ccc(CN(C)C(=O)C(Cc2ccccc2)NC(=O)c2ccccc2)cc1F (centres undefined),n,u,n,u,u,u
COc1ccc(-c2cc(=O)oc3c(C)c(O)ccc23)cc1,n,u,n,n,n,n
COc1cc(C(=O)Nc2ccccc2NC(=O)c2cc(OC)c(OC)c(OC)c2)cc(OC)c1OC,n,n,n,n,n,n
O=C(NNC(=O)c1cc(Br)ccc1O)c1csc(N2CCOCC2)n1,n,n,u,u,4.1µM,u
O=C(NC1CCCCCC1)c1cccnc1Sc1ccccc1,n,u,n,n,n,23.1µM
CCn1c(=O)c(C(=O)NNS(=O)(=O)c2ccc(C)cc2)c(O)c2ccccc21,n,u,n,n,n,u
CCOc1ccc(C(=O)Nc2cc(-c3nc4ccccc4[nH]3)ccc2Cl)cc1[N+](=O)[O-],u,u,18µM,n,u,u
Cc1nc(C)c(-c2ccc(SCC(=O)Nc3cccc(Cl)c3C)nn2)s1,n,n,n,n,n,u
CCOC(=O)N1CCC(N2C(=O)c3ccccc3C2Nc2cc(OC)c(OC)c(OC)c2)CC1 (centres undefined),n,n,n,n,n,n
COc1ccc(N(CC(=O)NCc2ccccc2C)S(=O)(=O)c2ccccc2[N+](=O)[O-])c(OC)c1,n,n,n,n,n,n
COc1ccc(-c2ccc(C(=O)NCCN(C)C)c3occc23)c(C)c1,29.1µM,x,18.4µM,n,x,n
N/C(=N\O)c1ccc([N+](=O)[O-])s1,u,n,n,n,n,n
FC(F)(F)c1ccc(N2CCN(c3ncnc4c3nnn4Cc3ccccc3Cl)CC2)cc1,n,n,n,n,n,n
Cc1cc2occ(CC(=O)NCc3cccs3)c2cc1C(C)C,n,n,n,n,n,20.6µM
c1ccc(Nc2cccc3c(Nc4ccccc4)cccc23)cc1,u,u,n,n,u,n
CCn1c(SCC(=O)Nc2oc(-c3ccccc3)c(-c3ccccc3)c2C#N)nnc1-c1ccncc1,n,23.1µM,n,n,n,n
COCCNC(=O)C1CCCN(C(=O)c2ccc(F)c(C)c2)CC1 (centres undefined),n,x,n,u,x,u
